Reference: PubChem BioAssay (Tox21)
Values without a mark were called inactive. Results filed as inconclusive are left out. Where a call stands in place of a potency, no number is given. Calls of active or inactive are those of the source. Unless noted, the call rests on the fitted dose curve.

Tests used:
[1] = Nuclear factor erythroid 2-related factor 2/antioxidant responsive element (Nrf2/ARE) small molecule agonists: qHTS cell viability counter screen in human keratinocytes (AID 1919968; active means well fitted curve in the direction sought with a large enough effect in the repeat runs; an effect the other way counts as inactive or inconclusive; further: nearly all actives have a fitted effect of over 55% in size; further: potency means the concentration at half of the fitted maximal effect)
In short: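 In human HaCaT keratinocytes stably expressing an ARE-driven luciferase, compound exposure lasted 23 h at 37 C under 5% CO2. Viable cells are quantified with a protease-based fluorogenic reagent (CellTiter-Fluor) read 1 h after addition.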

[2] = Nuclear factor erythroid 2-related factor 2/antioxidant responsive element (Nrf2/ARE) small molecule agonists: luciferase reporter gene qHTS assay in human keratinocytes (AID 1919969); further: nearly all actives have a fitted effect of over 35% in size
[3] = target: Gonadotropin-releasing hormone receptor (Homo sapiens) (UniProt P30968); test: Human gonadotropin-releasing hormone receptor (GnRHR) small molecule agonists, calcium flux assay in GnRHR-HEK293 cells (AID 1920063); further: nearly all actives have a fitted effect of over 35% in size
In short: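 Intracellular calcium rise is the read-out: engineered human GnRHR HEK293 cells, dye-loaded, are exposed to DMSO-dissolved compounds and fluorescence at Ex/Em 480/540 is tracked for 3 min.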

[4] = target: KiSS-1 receptor (Homo sapiens) (UniProt Q969F8); test: Human kisspeptin (KISS1R) small molecule agonists, calcium flux assay in KISS1R-HEK293 cells (AID 1920064; active means well fitted curve in the direction sought with a large enough effect in the repeat runs; an effect the other way counts as inactive or inconclusive)
In short: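 Concentration-response testing used 15 concentrations in triplicate on human KISS1R-expressing HEK293 cells. Calcium-dependent fluorescence (Ex/Em 480/540) was followed kinetically for 3 min after compound transfer.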

[5] = G protein-coupled receptor (GPCR) small molecule agonists, calcium flux assay: HEK293 wild type cell line counter screen (AID 1920065)
In short: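 Fluorescence intensity signals activation. After overnight (18 h) culture and a 1 h calcium dye load at 37 C, compounds are added by pin tool and the plate read at 480/540 nm for 3 min in 1 s steps.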

[6] = p53 small molecule agonists, cell-based qHTS assay with human liver microsomes: qHTS cell viability counter screen (AID 1963579); further: nearly all actives have a fitted effect of over 45% in size
In short: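 Cytotoxicity counter screen: p53RE-bla, 4,000 cells/well; 5 h settle, 37 C/5% CO2; cpd + HLM 0.5 mg/mL + NADPH 0.5 mg/mL (final); 16 h, 37 C; CellTiter-Glo, 30 min RT, luminescence.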

[7] = p53 small molecule agonists, cell-based qHTS assay with rat liver microsomes: qHTS cell viability counter screen (AID 1963580); further: nearly all actives have a fitted effect of over 45% in size
In short: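 After the beta-lactamase ratio was read, CellTiter-Glo was added to the same wells and luminescence measured at 30 min; cells had been treated 16 h at 37 C with compounds, rat liver microsomes and NADPH (0.5 mg/mL final each).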

[8] = p53 small molecule agonists, cell-based qHTS assay (AID 1963582; active means well fitted activation curve with a large enough effect in the signal ratio in the repeat runs, not every such curve was filed as active; the % refers to the signal ratio)
In short: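 After plating, p53RE-bla cells sat 5 h in the incubator; compounds or DMSO vehicle were pinned in; a 16 h incubation at 37 C followed; FRET substrate was added and, 2 h later at RT, fluorescence was measured.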

[9] = target: 5-hydroxytryptamine receptor 2A (Homo sapiens) (UniProt P28223); test: 5-hydroxytryptamine receptor 2A (HTR2A) small molecule agonists, cell-based qHTS assay (AID 1963587); further: nearly all actives have a fitted effect of over 30% in size
In short: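 CHO cells stably expressing human HTR2A, plated 18 h, loaded with calcium dye 1 h at 37 C. Agonist mode: compounds added and intracellular calcium fluorescence recorded kinetically for 2 min at 1 sec intervals.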

[10] = target: Muscarinic acetylcholine receptor M1 (Homo sapiens) (UniProt P11229); test: Cholinergic receptor muscarinic 1 (CHRM1) small molecule antagonists, cell-based qHTS assay (AID 1963588); further: nearly all actives have a fitted effect of over 40% in size
In short: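 Compounds were tested at 15 concentrations in three independent runs. Dye-loaded CHRM1-CHO cells were exposed 5 min at room temperature before stimulation by acetylcholine added at 50nM. Intracellular calcium was read kinetically on FDSS for 3 min.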

[11] = target: Muscarinic acetylcholine receptor M1 (Homo sapiens) (UniProt P11229); test: Cholinergic receptor muscarinic 1 (CHRM1) small molecule agonists, cell-based qHTS assay (AID 1963589); further: nearly all actives have a fitted effect of over 35% in size
In short: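 Fluorescent calcium dye reports M1 activation in stably transfected CHO cells. Compounds, 15 concentrations, added after 1 h dye loading at 37 C; kinetic reading at 1 sec intervals.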

[12] = cAMP Responsive Elements (CRE) small molecule agonists, cell-based qHTS assay (AID 1963590)
In short: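 Compound exposure lasted 3 h at 37 C/5% CO2 in CRE-bla HEK 293T cells grown in assay medium with 10% dialyzed FBS and 25 mM HEPES. Reporter signal came from LiveBLAzer B/G FRET substrate, 2 h, room temperature.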

[13] = cAMP Responsive Elements (CRE) small molecule antagonists, cell-based qHTS assay (AID 1963591; active means well fitted inhibition curve with a large enough effect in the signal ratio in the repeat runs, not every such curve was filed as active; the % refers to the signal ratio)
In short: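 Stimulation used NKH477 at a final 0.25 uM for 3 h in compound-treated CRE-bla HEK293T cells, seeded 18 h beforehand. Reporter activity was measured with LiveBLAzer B/G FRET substrate after 2 h at room temperature.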

[14] = target: Beta-2 adrenergic receptor (Homo sapiens) (UniProt P07550); test: Adrenergic beta2 receptor (ADRB2) small molecule antagonists, cell-based qHTS assay (AID 1963592); further: series mostly up to about 92 µM; nearly all actives have a fitted effect of over 50% in size
In short: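 Assay format: CHO-ADRB2 cells, 18-20hr seeding at 37C/5% CO2, then compound plus 1nM isoproterenol agonist mix for 0.5hr RT. Homogeneous time-resolved fluorescence cAMP detection after 1hr, expressed as 665/615 nm ratio.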

[15] = target: D(2) dopamine receptor (Homo sapiens) (UniProt P14416); test: Dopamine D2 receptor (DRD2) small molecule agonists, cell-based qHTS assay (AID 1963594); further: nearly all actives have a fitted effect of over 35% in size; further: potency means the concentration at half of the fitted maximal effect
In short: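 HEK293 cells stably expressing human DRD2, pre-treated with PDE inhibitor Ro20-1724 (0.1 mM final) and compound 10 min at room temperature, then stimulated with NKH477 (200nM […]) for 30 min. cAMP read by HTRF (665/620 nm).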

[16] = target: D(2) dopamine receptor (Homo sapiens) (UniProt P14416); test: Dopamine D2 receptor (DRD2) small molecule antagonists, cell-based qHTS assay (AID 1963595; active means well fitted inhibition curve with a large enough effect in the signal ratio in the repeat runs, with a control signal flat; the % refers to the signal ratio; further: potency means the concentration at half of the fitted maximal effect)
In short: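 Stable D2 receptor HEK293 line, 24 h after seeding. Compound preincubated 10 min, then quinpirole (12 nM) with forskolin analogue NKH477 (200 nM), 30 min, room temperature. Detection by time-resolved FRET of cAMP.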

[17] = p53 small molecule agonists, cell-based qHTS assay: qHTS cell viability counter screen (AID 1963581); further: nearly all actives have a fitted effect of over 45% in size
In short: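 Luminescence from CellTiter-Glo, reflecting ATP content, serves as the cytotoxicity measure; it is taken after the 2 h reporter substrate step in HCT-116 p53RE-bla cells dosed for 16 h at 37 C.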

[18] = target: Beta-2 adrenergic receptor (Homo sapiens) (UniProt P07550); test: Adrenergic beta2 receptor (ADRB2) small molecule agonists, cell-based qHTS assay (AID 1963593);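 further: CHO cells stably overexpressing human ADRB2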
In short: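 CHO cells stably over-expressing ADRB2 were plated overnight at 37C, then dosed with compounds plus a stimulation mix containing 100uM IBMX and 25uM Ro-20-1724 for 0.5hr at room temperature. cAMP was measured by HTRF competition, 1hr.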

[19] = target: 5-hydroxytryptamine receptor 2A (Homo sapiens) (UniProt P28223); test: 5-hydroxytryptamine receptor 2A (HTR2A) small molecule antagonists, cell-based qHTS assay (AID 1963586); further: nearly all actives have a fitted effect of over 45% in size
In short: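 CHO cells stably expressing human HTR2A were plated for 18 h at 37 C, then loaded with calcium dye for 1 h. Compounds were preincubated 5 min at room temperature before DOI (4 nM solution) was added. Kinetic fluorescence was read for 3 min.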

Muscarinic acetylcholine receptor M1 (Homo sapiens), sequence (P11229 whole entry, looked up): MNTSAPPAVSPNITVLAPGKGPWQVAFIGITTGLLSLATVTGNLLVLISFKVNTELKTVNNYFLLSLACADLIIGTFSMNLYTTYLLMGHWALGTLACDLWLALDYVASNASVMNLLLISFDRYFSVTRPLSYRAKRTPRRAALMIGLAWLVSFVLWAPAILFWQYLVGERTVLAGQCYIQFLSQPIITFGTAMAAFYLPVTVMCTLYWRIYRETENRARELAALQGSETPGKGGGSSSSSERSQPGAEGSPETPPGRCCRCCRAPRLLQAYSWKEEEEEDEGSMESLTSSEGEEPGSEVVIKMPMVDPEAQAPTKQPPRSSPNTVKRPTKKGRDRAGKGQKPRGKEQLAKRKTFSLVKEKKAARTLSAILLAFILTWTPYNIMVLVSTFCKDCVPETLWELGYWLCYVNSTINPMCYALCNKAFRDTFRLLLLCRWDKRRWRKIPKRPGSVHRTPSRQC
5-hydroxytryptamine receptor 2A (Homo sapiens), sequence (P28223 whole entry, looked up): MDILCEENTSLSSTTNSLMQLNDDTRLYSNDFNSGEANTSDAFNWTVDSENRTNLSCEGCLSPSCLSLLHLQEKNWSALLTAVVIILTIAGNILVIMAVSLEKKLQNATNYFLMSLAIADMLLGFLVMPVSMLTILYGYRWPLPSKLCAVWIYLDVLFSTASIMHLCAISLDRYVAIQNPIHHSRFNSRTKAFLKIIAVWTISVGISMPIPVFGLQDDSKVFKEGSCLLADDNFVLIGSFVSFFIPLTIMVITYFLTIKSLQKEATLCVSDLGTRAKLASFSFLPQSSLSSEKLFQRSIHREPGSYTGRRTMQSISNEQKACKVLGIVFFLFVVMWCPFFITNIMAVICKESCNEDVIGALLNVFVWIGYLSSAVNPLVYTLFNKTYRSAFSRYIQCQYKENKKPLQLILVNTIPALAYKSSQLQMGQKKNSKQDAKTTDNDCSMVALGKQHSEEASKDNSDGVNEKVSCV
Beta-2 adrenergic receptor (Homo sapiens), sequence (P07550 whole entry, looked up): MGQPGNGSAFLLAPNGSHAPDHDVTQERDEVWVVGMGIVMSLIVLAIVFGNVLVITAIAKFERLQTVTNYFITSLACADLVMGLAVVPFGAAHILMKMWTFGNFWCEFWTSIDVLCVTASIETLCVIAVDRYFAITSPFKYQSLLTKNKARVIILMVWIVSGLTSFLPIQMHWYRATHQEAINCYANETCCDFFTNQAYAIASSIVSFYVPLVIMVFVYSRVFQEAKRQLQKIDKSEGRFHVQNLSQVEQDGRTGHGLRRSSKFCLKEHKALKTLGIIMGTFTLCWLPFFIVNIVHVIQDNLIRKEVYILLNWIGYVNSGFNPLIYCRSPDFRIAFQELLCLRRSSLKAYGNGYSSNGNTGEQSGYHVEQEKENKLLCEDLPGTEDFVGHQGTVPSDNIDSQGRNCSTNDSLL
D(2) dopamine receptor (Homo sapiens), sequence (P14416 whole entry, looked up): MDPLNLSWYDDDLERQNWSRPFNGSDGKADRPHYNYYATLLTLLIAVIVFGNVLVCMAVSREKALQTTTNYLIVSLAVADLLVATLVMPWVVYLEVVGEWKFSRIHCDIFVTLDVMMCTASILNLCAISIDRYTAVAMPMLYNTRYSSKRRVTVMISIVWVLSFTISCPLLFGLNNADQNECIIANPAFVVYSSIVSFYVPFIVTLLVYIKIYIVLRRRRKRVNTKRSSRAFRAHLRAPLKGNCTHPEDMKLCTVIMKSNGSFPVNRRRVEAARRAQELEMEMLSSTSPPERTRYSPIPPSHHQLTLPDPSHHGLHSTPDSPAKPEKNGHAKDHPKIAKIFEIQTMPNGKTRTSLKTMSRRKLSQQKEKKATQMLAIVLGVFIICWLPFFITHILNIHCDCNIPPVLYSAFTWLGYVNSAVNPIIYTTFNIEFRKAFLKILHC
Gonadotropin-releasing hormone receptor (Homo sapiens), sequence (P30968 whole entry, looked up): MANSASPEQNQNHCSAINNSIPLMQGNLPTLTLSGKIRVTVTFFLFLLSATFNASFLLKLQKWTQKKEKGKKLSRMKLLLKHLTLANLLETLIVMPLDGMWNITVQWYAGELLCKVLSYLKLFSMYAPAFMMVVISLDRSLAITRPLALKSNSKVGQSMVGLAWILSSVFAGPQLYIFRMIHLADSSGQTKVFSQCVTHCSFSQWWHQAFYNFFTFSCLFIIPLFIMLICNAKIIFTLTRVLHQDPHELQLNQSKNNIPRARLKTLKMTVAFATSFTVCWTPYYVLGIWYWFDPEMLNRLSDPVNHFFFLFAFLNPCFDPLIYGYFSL
KiSS-1 receptor (Homo sapiens), sequence (Q969F8 whole entry, looked up): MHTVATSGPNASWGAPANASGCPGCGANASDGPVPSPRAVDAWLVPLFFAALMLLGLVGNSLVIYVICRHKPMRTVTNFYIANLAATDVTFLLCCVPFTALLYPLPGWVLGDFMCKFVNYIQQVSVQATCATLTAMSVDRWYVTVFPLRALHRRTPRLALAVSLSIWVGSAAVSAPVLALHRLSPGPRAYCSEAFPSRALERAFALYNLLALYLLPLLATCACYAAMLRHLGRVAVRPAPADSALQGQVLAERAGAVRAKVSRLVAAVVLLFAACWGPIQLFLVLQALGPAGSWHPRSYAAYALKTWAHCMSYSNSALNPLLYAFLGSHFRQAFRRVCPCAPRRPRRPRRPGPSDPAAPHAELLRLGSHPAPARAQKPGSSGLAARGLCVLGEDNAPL

Row | SMILES | Potency [1] | Potency [2] | Potency [3] | Potency [4] | Potency [5] | Potency [6] | Potency [7] | Potency [8] | Potency [9] | Potency [10] | Potency [11] | Potency [12] | Potency [13] | Potency [14] | Potency [15] | Potency [16] | Potency [17] | Potency [18] | Potency [19]
1 | C/C=C/C(=O)C1=C(C)CCCC1(C)C | inactive | inactive | inactive | inactive | inactive | inactive | inactive | inactive | inactive | inactive | inactive | inactive | inactive | inactive | inactive | inactive |  |  | 
2 | CC(C)(CO)[C@@H](O)C(=O)NCCCO | inactive | inactive | inactive | inactive | inactive | inactive | inactive |  |  |  |  | inactive |  | inactive | inactive |  | inactive |  | 
3 | O=C(O)CO | inactive | inactive | inactive | inactive | inactive | inactive | inactive |  |  |  |  | inactive | inactive | inactive |  | inactive | inactive |  | 
4 | CC[C@H](C)C(=O)O[C@H]1C[C@H](O)C=C2C=C[C@H](C)[C@H](CC[C@@H](O)C[C@@H](O)CC(=O)O)[C@H]21 | inactive | inactive | inactive | inactive | inactive | inactive | inactive |  |  |  |  | inactive |  | inactive | 61.1 µM (active) | inactive | inactive |  | 
5 | COc1nc(C)nc(Cl)c1NC1=NCCN1 | inactive | inactive | inactive | inactive | inactive | inactive | inactive |  |  |  |  | inactive | inactive | inactive |  | inactive | inactive | inactive | 
6 | CCCCCC(C)O (stereo not given) | inactive | inactive | inactive | inactive | inactive | inactive | inactive |  | inactive | inactive | inactive | inactive | inactive | inactive | inactive | inactive |  | inactive | inactive
7 | O=C1CCc2cc(OCCCCc3nnnn3C3CCCCC3)ccc2N1 | inactive | inactive | inactive | inactive | inactive | inactive | inactive |  |  |  |  |  |  |  | inactive |  | inactive | inactive | 
8 | C=C(C)C(=O)OCCOCCOC(=O)C(=C)C | inactive | inactive | inactive | inactive | inactive | inactive | inactive |  |  | inactive | inactive |  |  |  | inactive | inactive | inactive | inactive | 
9 | Oc1ccc2c(c1)-c1ccccc1C2 | inactive | inactive | inactive | inactive | inactive | inactive | inactive | inactive | inactive | inactive | inactive | inactive |  | inactive | inactive | inactive |  |  | inactive
10 | CCCCOc1ccc(CC(=O)NO)cc1 | inactive | inactive | inactive | inactive | inactive | inactive | inactive |  | inactive | inactive | inactive | inactive | inactive | inactive | inactive |  |  | inactive | inactive
11 | CC(C)C[C@H]1C(=O)N2CCC[C@H]2[C@]2(O)O[C@](NC(=O)[C@@H]3C=C4c5cccc6[nH]c(Br)c(c56)C[C@H]4N(C)C3)(C(C)C)C(=O)N12 | inactive | inactive | inactive | inactive | inactive | inactive | inactive |  |  |  |  | inactive | inactive |  | 0.0923 µM (active) | inactive | inactive |  | 
12 | CC/C=C\CCCCCCCCCCOC(C)=O | inactive | inactive | inactive | inactive | inactive | inactive | inactive |  | inactive | inactive | inactive | inactive | inactive | inactive | inactive | inactive |  | inactive | inactive
13 | Fc1ccc(C(c2ccc(F)cc2)N2CCN(C/C=C/c3ccccc3)CC2)cc1 | 16.8 µM (active) | inactive | inactive | inactive | inactive | inactive | inactive |  |  |  |  |  |  | inactive | inactive | 16.8 µM (active) | inactive |  | 
14 | CCCCCCCCCCCCCCCC(=O)OCC | inactive | inactive | inactive | inactive | inactive | inactive | inactive |  | inactive | inactive | inactive | inactive | inactive | inactive | inactive | inactive |  | inactive | inactive
15 | CC(C)CO | inactive | inactive | inactive | inactive | inactive | inactive | inactive |  |  |  |  |  | inactive | inactive | inactive | inactive | inactive |  | 
16 | Cn1c(=O)c2c(ncn2CC2OCCO2)n(C)c1=O | inactive | inactive | inactive | inactive | inactive | inactive | inactive |  |  |  |  |  | inactive | inactive | inactive | inactive | inactive | inactive | 
17 | Cc1ccccc1N=C(N)N=C(N)N | inactive | inactive | inactive | inactive | inactive | inactive | inactive |  | inactive | inactive | inactive | inactive | inactive | inactive | inactive | inactive |  | inactive | inactive
